Tg IFNy HTS: inhibitors of Toxoplasma gondii growth with IFN-gamma. Toxoplasma gondii growth in IFN-gamma-treated host cells; hits give low values. activity change, negative = inhibition, % (no concentration beside the values). 69,000 tested, 3.8% active. AID 1259416; in the data active means activity change below about -70%, passing the limit was not always enough;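 further: host cells are HeLa cells infected with Toxoplasma gondii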
Starred values were filed as active, the others as inactive. The entries come from a sample that favours hits as a whole.

SMILES	Tg IFNy HTS
C[C@@H]1CN([C@H](C)CO)C(=O)c2cccc(NS(C)(=O)=O)c2O[C@@H]1CN(C)Cc1ccc(-c2ccccc2)cc1	-55
CN(Cc1cccnc1)C1CCN(C(=O)c2cccnc2)C(C(=O)O)C1 (centres undefined)	-5
COc1ccc2[nH]c(=O)c(CNc3ccc(-c4nc5ccc(C)cc5[nH]4)cc3)cc2c1	48
O=C(CCc1cnccn1)N1CCOC(c2ccc(Cl)c(Cl)c2)C1 (centres undefined)	-10
O=C(CN1CCOc2ccccc2C1)N1CCc2[nH]ncc2C1	-43
Cc1noc(C)c1C(=O)N(C)C[C@@H]1OCc2ccccc2-c2ccccc2C(=O)N([C@H](C)CO)C[C@@H]1C	-19
CC(C)n1c2ccccc2c2c1cc(C(=O)NCC1CCCO1)n2S(C)(=O)=O (centres undefined)	42
C[C@@H](NC(=O)C[C@H]1CC[C@@H]2[C@H](COC[C@@H](O)CN2Cc2ccc(C(F)(F)F)cc2)O1)c1ccccc1	13
Cc1ccccc1OCC(=O)NCCc1sc(-c2ccc(Cl)cc2)nc1C	28
COc1cccc(CNc2nc(-c3nnc(-c4ccc(C)cc4)o3)nc3ccccc23)c1	-11
NC(=O)Nc1sc(-c2ccc(F)cc2)cc1C(N)=O	-5
CO[C@@H]1CN(C)C(=O)c2cc(NC(=O)c3cccc(F)c3)ccc2OC[C@@H](C)N(C)C[C@@H]1C	-75*
Cc1cc(CN(C)Cc2nc3ccccc3n2C(C)c2ccccc2)n[nH]1 (centres undefined)	-79*
C[C@@H]1CN([C@@H](C)CO)C(=O)c2ccccc2-c2ccccc2CO[C@@H]1CN(C)C(=O)Nc1ccc(-c2ccccc2)cc1	-60
CN(Cc1cccc2ncccc12)C(=O)c1cccc(C2CCNC2)c1 (centres undefined)	4
COC(=O)c1ccccc1NC(=O)COc1nc(C)nc2ccccc12	6
COc1ccc(N2CCN(C(=O)c3cc4cccnc4n(Cc4ccc(F)cc4)c3=O)CC2)cc1	33
OC(COc1ccc(F)cc1)(c1ccc(Cl)cc1)c1ccc(Cl)cc1	-99*
Cc1oc(-c2ccc(C(=O)NCCc3ccco3)cc2)nc1CN1CCc2ccccc21	-64
Cc1ccc2c(C)c(C(=O)N3CCCC4(CC3)CNC(=O)O4)oc2c1 (centres undefined)	0
COCC(=O)Nc1ccccc1-c1cccc(Cl)c1Cl	-11
Cc1oc(-c2ccc(NC(=O)c3ccccc3)cc2)nc1Cn1cccn1	20
CSc1ccc(CNC(=O)c2c(C)noc2C)s1	-33
CO[C@@H]1CN(C)C(=O)c2ccc(NC(=O)c3nc4ccccc4s3)cc2OC[C@@H](C)N(Cc2cccnc2)C[C@@H]1C	-112*
COc1cccc(-n2c(CCCO)nc3ccccc32)n1	64
SMILES	Tg IFNy HTS
CCn1c(N2CCN(C(=O)c3ccccc3)CC2)nc2c1c(=O)n(C)c(=O)n2C	-56
CCS(=O)(=O)N1CCC2(CC1)OC(=O)C(C)=C2C(=O)NCC(C)c1ccccc1 (centres undefined)	23
Cc1cccc(-c2nnc(-c3nc(NCc4cccnc4)c4ccccc4n3)o2)c1	232
CNC(=O)CN1CCCC12CCN(C(=O)C1CCCC1)CC2	-3
CN(C/C=C/c1ccccc1)C(=O)c1cc(Cn2ccc3ccccc32)[nH]n1	-17
CCOc1ccc(CC(=O)NCCc2sc(-c3cccc(F)c3)nc2C)cc1	-44
COc1ccc(NC(=O)C2OC3OC(C)(C)OC3C3OC(C)(C)OC23)cc1 (centres undefined)	-94*
Cc1ccc(Nc2nc(C(=O)Nc3ccc(F)cc3C)nc3ccccc23)cc1	59
CCN1CCOCC12CCN(C(=O)c1cnccn1)CC2	-11
CC(C)CN1CC2(CCN(C(=O)NCc3ccccc3)CC2)C2(CCN(C)C2=O)C1 (centres undefined)	87
CN1CC2(CCN(C(=O)c3ccc4sc5c(c4c3)CCNC5=O)C2)OC1=O (centres undefined)	55
Cc1ccc(CN2CCCC3(COCCN(c4cnccn4)C3)C2)s1 (centres undefined)	-94*
Cc1cc(C)c2c(c1)[C@@H](N(Cc1cc(C(F)(F)F)cc(C(F)(F)F)c1)c1nnn(C)n1)CCCN2CC1CCC(C(=O)O)CC1 (some centres undefined)	-81*
CCc1ccc(NC(=O)Cn2ncc3c(N4CCCCCC4)ncnc32)cc1	-34
CCN(C[C@H]1[C@H](c2ccc(-c3cccnc3)cc2)[C@H](CO)N1C(C)=O)C(C)=O	17
CN1C2(CCN(CC3CC3)C2)c2ccccc2S1(=O)=O (centres undefined)	5
Cc1ccc(C)c(N2CCN(C(=O)CC3Nc4c5ccccc5nc(=S)n4C3=O)CC2)c1 (centres undefined)	5
Nc1nccc(/C=C/c2c(F)cccc2Cl)n1	-74*
C[C@@H]1CN([C@@H](C)CO)S(=O)(=O)c2ccc(C#Cc3ccccc3F)cc2O[C@@H]1CN(C)C(=O)Cc1cccnc1	-8
Cc1nc(-c2ccc(F)cc2)sc1CCNC(=O)c1c(F)cccc1Cl	-5
O=C(O/N=C1\CSCc2ccccc21)c1ccccc1Cl	37
